Screening data from PubChem BioAssay.
Hits are enriched below; roughly 17% of the tested compounds scored in any of these assays.
HT1080 IDH1KD tx: qHTS for induction of synthetic lethality in tumor cells producing 2HG: qHTS for the HT-1080-IDH1KD cell line. 360,000 tested, 2% active. Potency, µM (top dose mostly 46.1 µM), for the others: at the top dose activity, negative = toxicity, usual class: cytotoxic. HT-1080 IDH1 knockdown viability, ATP luminescence, 48 h;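 note: 0% = DMSO wells and -100% = cell-free medium wells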
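IDH1KD HT-1080 cells, 750/well, RPMI + 5% FBS; compound pinned after 2 h settling; 48 h, 37 °C; CellTiter-Glo luminescence; % activity normalised to DMSO and no-cell wells; curves fitted, classed by r2 and efficacy.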
TGFb inhibitor: qHTS for Inhibitors of TGF-b. HepG2 CAGA-GFP TGF-b/SMAD3 reporter, GFP fluorescence, 18 h; TGF-beta stimulated, 500 pg/mL final. Potency, µM (titrated, usually from 46.1 µM), without a hit: top-dose activity, negative = inhibition, actives largely listed as inhibitors. 410,000 tested, 1.2% active. AID 588855, 2011; note: % is set by controls: 0 for no effect and ±100 for the full control effect; nearly all actives have a fitted effect of over 65% in size
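Smad-responsive CAGA-GFP expression was quantified in HEPG2 cells exposed to compounds and 500 pg/mL final TGF-beta for 18 h at 37 degrees C; unstimulated wells defined full inhibition.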
HT1080NT lethal: qHTS for induction of synthetic lethality in tumor cells producing 2HG: qHTS for the HT-1080-NT fibrosarcoma cell line; HT-1080-NT fibrosarcoma viability, CellTiter-Glo ATP luminescence, 48 h; Potency, µM (doses to about 46.1 µM), inactives show at the highest dose activity, negative = less viability, hits mostly cytotoxic; 360,000 tested, 1.6% active; AID 686970, 2013;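 note: NT is the 2HG producing partner of a matched IDH1 knockdown line; 0% = DMSO-treated cells and -100% = media-only wells without cells; nearly all actives have a fitted effect of over 55% in size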
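Luminescent CellTiter-Glo readout after 48 hours of compound exposure at 37 degrees C defined viability of HT-1080-NT cells. Activity was normalized to DMSO wells and cell-free media wells; concentration-response curves were fitted and assigned curve classes.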
TDP1 cell CPT: qHTS for Inhibitors of human tyrosyl-DNA phosphodiesterase 1 (TDP1): qHTS in cells in presence of CPT | chicken DT40 Tdp1-/-;hTDP1 cells + 20 nM CPT, ATP luminescence, 48 h | Potency, µM (series often up to 46.2 µM), for inactives: at the top dose activity change, negative = growth inhibition, actives largely listed as inhibitors | 420,000 tested, 12% active; note: % is set by controls: 0 for no effect and ±100 for the full control effect; nearly all actives have a fitted effect of over 55% in size
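Chicken DT40 Tdp1-/- cells stably complemented with human TDP1 were seeded at 400 cells/well in medium containing 20 nM camptothecin, exposed to pin-transferred compounds, and grown at 37 °C for at least 48 hr. Viability was read as ATP luminescence.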
TDP1 cell noCPT: qHTS for Inhibitors of human tyrosyl-DNA phosphodiesterase 1 (TDP1): qHTS in cells in absence of CPT; DT40 Tdp1-/- hTDP1 cells, no CPT, ATP luminescence, 48 h; Potency, µM (series often up to 46.2 µM), without a hit: top-dose activity change, negative = growth inhibition, usual class: inhibitors; 420,000 tested, 15% active; AID 686978, 2013; note: % is set by controls: 0 for no effect and ±100 for the full control effect; nearly all actives have a fitted effect of over 55% in size
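DT40 Tdp1-/-;hTDP1 cells, no CPT (DMSO vehicle only), 400 cells/well; compounds pin-transferred; ≥48 hr, 37 °C; CellTiter-Glo 30 min RT dark, luminescence read.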
HepG2 tox: qHTS for Inhibitors of TGF-b: Cytotox Counterscreen; Potency, µM (series often up to 46.1 µM), for the others: at the top dose activity change, negative = cytotoxicity, most hits filed as cytotoxic; HepG2 CAGA-GFP viability, ATP luminescence, 18 h; 410,000 tested, 0.76% active; AID 588856, 2011
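HepG2 CAGA-GFP cells (1000/well, DMEM with 1% FBS) received compound, then TGF-beta at 500 pg/mL final, and were incubated 18 hours at 37 degrees C. Viability was read by CellTiter-Glo luminescence. Media-only wells were set as complete cell-killing and DMSO as no toxicity.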
Starred values were filed as active, the others as inactive; ? = inconclusive; · = no result given; [ ] = another dose, or the depositor's remark. Calls come from the whole dose curve; as a rule, active = well fitted curve in the direction sought with a large enough effect; inconclusive = small, poorly fitted or top-dose-only effect, or another doubt; inactive = no such curve, though single readings can be large; an effect the other way counts as inactive or inconclusive. Potency is the fitted concentration of half-maximal effect.

SMILES	HT1080 IDH1KD tx	TGFb inhibitor	HT1080NT lethal	TDP1 cell CPT	TDP1 cell noCPT	HepG2 tox
COc1ccc(Cl)cc1NS(=O)(=O)c1c(C)[nH]c(=O)[nH]c1=O	15.4%	3.0%	6.4%	-0.1%	?	-4.0%
Cc1cc(C)cc(NC(=O)c2sc3nc(-c4cc5ccccc5oc4=O)[nH]c(=O)c3c2C)c1	·	72.3%	·	?	-10.1%	-2.8%
Cc1cc(=O)oc2cc(OCC(=O)NCc3ccccn3)ccc12	-5.7%	-10.5%	-0.8%	-1.3%	3.0%	1.8%
Cc1ccc(N(C)S(=O)(=O)c2ccc(-c3cc(C)no3)s2)cc1	?	?	-25.7%	6.51µM*	-82.7%	-44.5%
Cc1ccccc1OCCC(=O)Nc1ccc2c(C)cc(=O)oc2c1	8.6%	4.8%	13.5%	?	13.3%	11.3%
CCN(C(=O)CCN1C(=O)S/C(=C\c2ccccc2)C1=O)C1CCS(=O)(=O)C1 (stereo not drawn)	4.2%	7.0%	1.2%	16.4µM*	?	-7.4%
CC(O)[C@@]1(O)CC[C@H]2[C@@H]3CC[C@H]4C[C@@H](O)CC[C@]4(C)C3=CC[C@@]21C (stereo partly drawn)	-8.2%	12.0%	-2.8%	?	-6.1%	12.7%
COc1ccc(CC(N)c2csc(NC(=O)Nc3ccccc3C(C)(C)C)n2)cc1 (stereo not drawn)	?	?	?	?	?	-99.1%
CCOC(=O)c1ccc(NC(=O)c2cc(C)nc3ccccc23)cc1	20.0%	9.3%	11.4%	17.7%	4.3%	6.6%
O=C(Cc1ccccc1)Nc1ccc2oc(-c3cccnc3)nc2c1	11.4%	-21.3%	8.3%	-21.5%	-23.8%	8.2%
CCC1CN(CC(=O)N(C)Cc2nc3ccccc3[nH]2)Cc2cc(OC)ccc2O1 (stereo not drawn)	·	·	·	-9.7%[9.04 µM]	-19.5%	·
CC1(CCCN2C(=O)c3ccccc3C2=O)OCCO1	21.1%	34.7%	16.7%	14.8%	-6.0%	20.4%
COc1ccc(-n2nc3c(N4CCCC(C(=O)NCc5ccccc5C)C4)nnc(C)c3c2C)cc1 (stereo not drawn)	·	5.01µM*	·	2.91µM*	5.17µM*	-73.7%
COc1ccc(C(C)=O)cc1CSc1nc(NCc2ccc(Cl)cc2)c2ccccc2n1	·	20.6%	·	?	-23.4%	-4.4%
CCCCCCCCN1[C@@H](CC(=O)OCC)c2cc(C(F)(F)F)ccc2S1(=O)=O	12.0%	?	0.0%	?	16.4µM*	-21.2%
O=C(NNC(=O)c1cc(-c2cccnc2)nc2ccccc12)Nc1ccc(Cl)cc1	?	-5.5%	?	?	?	-27.6%
N#Cc1ccc(NS(=O)(=O)c2ccc(-c3cnc(C4CC4)o3)cc2)cc1	·	?	·	18.4µM*	?	-27.5%
Cc1ccc(-n2nc3c(N4CCC(C(=O)N5CCC(C)CC5)CC4)nnc(C)c3c2C)cc1	·	?	·	-27.5%	-21.3%	-2.6%
COc1ccccc1S(=O)(=O)Nc1cc(C)nn1-c1ccc(C)cc1	0.0%	9.0%	-17.0%	9.7%	-2.5%	0.5%
O=C(N/N=C/c1ccc2c(c1)OCO2)C1COc2ccccc2O1 (stereo not drawn)	?	-1.7%	?	?	23.1µM*	-13.7%
O=C(Nc1ccc(Nc2ccccc2)cc1)c1ccc(F)cc1	-15.7%	0.2%	-20.7%	?	20.6µM*	-21.1%
Cc1sc(NC(=O)CN(C(=O)c2ccccc2F)C2CCCC2)c(C(N)=O)c1C	-16.9%	-3.9%	-20.3%	?	16.4µM*	-0.4%
CCS(=O)c1ccccc1C(=O)OC(C)C(=O)Nc1ccc(S(=O)(=O)N2CCCC2)cc1 (stereo not drawn)	0.4%	-12.9%	6.8%	13µM*	?	-1.2%
CCOC(=O)C1CCCN(C(=O)CNC(=O)c2ccc(Br)o2)C1 (stereo not drawn)	11.2%	-1.2%	-1.0%[9.24 µM]	-12.7%	10.9%	-14.3%
NC(=O)c1cc2cc(Cl)ccc2o/c1=N/NC(=O)c1cccs1	16.1%	-0.5%	27.2%	?	?	2.2%
SMILES	HT1080 IDH1KD tx	TGFb inhibitor	HT1080NT lethal	TDP1 cell CPT	TDP1 cell noCPT	HepG2 tox
O=C(Nc1cccc(C(F)(F)F)c1)Nc1nnc(N2CCCCCC2)s1	·	-2.5%	·	?	5.8µM*	0.9%
Cc1nnc(N2CCCC(C(=O)NCc3ccccc3F)C2)c2nn(-c3ccc(Cl)cc3)c(C)c12 (stereo not drawn)	·	-5.1%	·	?	?	-20.7%
COc1ccc2[nH]c(C)c(C(=O)CN3CCN(C/C=C/c4ccccc4)CC3)c2c1	-0.9%	-2.7%	-0.9%	18.4µM*	?	-39.3%
Cc1ccc(C)c(S(=O)(=O)N2CC(=O)N(CCc3ccccc3)C(=O)C2)c1	-1.5%	10.6%	0.2%	-5.8%	-2.8%	-3.6%
C=CC[C@@H](CC(=O)N(CCO)Cc1ccccc1)C(=O)N[C@H](COC(=O)[C@H](CC=C)CC(=O)OC(C)(C)C)Cc1c[nH]c2ccccc12	?	?	-27.0%	23.1µM*	16.4µM*	-1.9%
Cc1ccc(N2CC(NC(=O)c3ccco3)CC2=O)cc1 (stereo not drawn)	·	28.3%	·	-3.8%	-0.5%	3.8%
CCN1CCN(CCNC(=O)c2ccc(/C=C3/Sc4ccccc4N(Cc4cccc(Cl)c4)C3=O)cc2)CC1	?	?	14.6µM*	18.4µM*	18.4µM*	22.4µM*
NC(CCc1ccccc1)c1csc(NC(=O)Nc2cccc(C(F)(F)F)c2)n1 (stereo not drawn)	20.6µM*	?	16.4µM*	?	20.6µM*	11.2µM*
CCCCCC(=O)N1C[C@H](n2cc(COC(=O)c3ccccc3)nn2)[C@@H](O)C[C@@H]1c1ccc(OC)cc1	-17.9%	-7.0%	?	20.6µM*	?	-26.6%
O=C(C1CCCN(S(=O)(=O)c2cccc3nsnc23)C1)N1CC=C(c2ccccc2)CC1 (stereo not drawn)	?	?	-12.0%	13µM*	10.3µM*	-19.2%
CC1CC(C)CN(C(=O)/C(=C\c2ccccc2)c2ccccc2)C1 (stereo not drawn)	-8.1%	?	-1.8%	16.4µM*	13µM*	-28.8%
CC(C)(C)OC(=O)NCCc1nnc(SCc2ccccc2Cl)o1	0.9%	-25.3%	12.8%	-24.4%	?	-16.4%
COc1ccc(Nc2nc(-c3ccccc3F)nc3ccccc23)cc1OC	-7.8%	1.7%	-9.5%	14.6µM*	14.6µM*	-11.9%
